In PubChem BioAssay (NCATS) one finds Potency data, which are given here for 19 compounds.

Inconclusive results are not listed. Where a call stands in place of a potency, no number is given. The source made the active and inactive calls. The call rests on the fitted dose curve; in most records, active means well fitted inhibition curve with a large enough effect; inconclusive means small, poorly fitted or top-dose-only effect; inactive means flat fitted curve, though single readings scatter.
Potency means the concentration at half of the fitted maximal effect.

The assay deals with CP238. Briefly: qHTS profiling for inhibitors of Plasmodium falciparum proliferation (AID 504749). Further: nearly all actives have a fitted effect of over 60% in size. As to conditions: P. falciparum in erythrocytes, SYBR Green DNA, 72 h; series mostly up to 28.7 µM. An outline of the steps: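 Quantitative HTS: compounds pinned into medium, infected erythrocytes added (0.3% parasitemia, 2.5% hematocrit), 72 h culture at 37 C under 5% CO2. Saponin/Triton lysis with SYBR Green I, overnight RT, then fluorescence read.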
On the technique in general: qHTS replaces the single test concentration by a dilution series.
On to `CCCN(CCc1cccs1)[C@H]1CCc2c(O)cccc2C1`, for which the Potency was 10 µM (active).

On to `CN1CCN(C2=Nc3ccccc3Sc3ccc(Cl)cc32)CC1`, for which the Potency result is “inactive”.

For the compound `CC1=C(C(=O)O)N2C(=O)[C@@H](NC(=O)[C@H](N)c3ccccc3)[C@H]2SC1`, the Potency result was “inactive”.

Consider `COc1ccc(C(=O)c2ccccc2O)c(O)c1`, for which the Potency result was “inactive”.

In the case of `COc1cc(N)c(Cl)cc1C(=O)NC1CCN(Cc2ccccc2)CC1`, the Potency entry is “inactive”.

Take `Cc1cc(CC(=O)O)c(C)n1-c1ccc(Cl)cc1`: the Potency result was “inactive”.

Consider `O=C(NC1CCN(CCc2c[nH]c3ccccc23)CC1)c1ccccc1`, for which the Potency result was “inactive”.

For the compound `O=C(O)CCc1nc2ccccc2[nH]1`, the Potency entry was “inactive”.

As to `O=[N+]([O-])c1cccc(S(=O)(=O)NCCNS(=O)(=O)c2cccc([N+](=O)[O-])c2)c1`, the Potency entry was “inactive”.

Turning to `C[N+]1(C)CCC(=C(c2ccccc2)c2ccccc2)CC1`, the Potency entry was “inactive”.

As for `CC[N+](C)(CC)CCOC(=O)C(O)(c1ccccc1)C1CCCCC1` (centres undefined), the Potency result was “inactive”.

With `Oc1c(Cl)cc(Cl)c(Cl)c1Cc1c(O)c(Cl)cc(Cl)c1Cl`, the Potency is 10 µM (active).

For the compound `CCNC(=O)/C=C/c1cccc(Br)c1`, the Potency entry is “inactive”.

Consider `CN1CCN(c2c(F)cc3c(=O)c(C(=O)O)cn4c3c2SCC4)CC1`, for which the Potency entry was “inactive”.

With `Cn1c(=O)c2[nH]c(Br)nc2n(C)c1=O`, the Potency result is “inactive”.

Turning to `Cc1cc2c(OCC(CNC(C)(C)C)OC(=O)c3ccccc3)cccc2[nH]1` (centres undefined), the Potency entry was “inactive”.

On to `CC(C)[N+](C)(C)CC(O)COc1cccc2ccccc12` (centres undefined), for which the Potency result is “inactive”.

Consider `Oc1ccc(Cl)cc1Cc1cc(Cl)ccc1O`, for which the Potency entry is “inactive”.

For the compound `CN1CCC[C@@H]1CCO[C@](C)(c1ccccc1)c1ccc(Cl)cc1`, the Potency entry is “inactive”.
